An excerpt weighted towards active compounds, which were near 11% of everything screened.
PNC assembly inh: perinucleolar compartment assembly inhibition; PC3M PTB-GFP, PNC prevalence imaging, 16 h; active compounds read low; activity change (PNC), negative = inhibition, % at 10 µM; 140,000 tested, 3.1% active; AID 2417;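 active means readout at or below -70, meaning at least 70% loss of cells showing the perinucleolar compartment, a nuclear body marking cancer cells; inconclusive means readout between -30 and a set limit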;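 further: plate controls were DMSO wells for no effect and camptothecin positive control wells for full effect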
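Compounds are pinned in duplicate onto adhered PC3M cells stably expressing GFP-tagged PTB and incubated 16 h at 37 C. Cells are then fixed, nuclei stained with Hoechst, and PNC-positive cells counted.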
IMPase Li cell: membrane-permeable IMPase blocker, potentiated with lithium; 210,000 tested, 0.35% active; Potency, µM (titrated, usually from 59.4 µM), for the others: at the top dose activity, negative = IMPase inhibition, most hits filed as inhibitors; CHO-M1 cells, IP1 TR-FRET (IP-One), carbachol + lithium; AID 1457; active means well fitted curve in the direction sought with a large enough effect; inconclusive means small, poorly fitted or top-dose-only effect, or another doubt; inactive means no such curve, though single readings can be large; an effect the other way counts as inactive or inconclusive;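 further: IP1 builds up when IMPase is blocked and the TR-FRET signal falls; potency means the concentration at half of the fitted maximal effect; plate controls were basal vehicle for no effect and high inhibitor control for full effect; nearly all actives have a fitted effect of over 50% in size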
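CHO cells stably expressing M1 receptor (2000/well) were cultured 16–30 h, then exposed to compounds with a small lithium addition for 30 min at 37C. IP1 was measured by TR-FRET competition; AC50 from Hill fits.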
12-hLO inh: 12-hLO (ALOX12) enzyme inhibition; Potency, µM (doses to about 57.1 µM), inactives show at the top dose activity change, negative = inhibition, hits mostly inhibitors; AID 1452; P18054; purified 12-hLO, xylenol orange hydroperoxide absorbance; 150,000 tested, 0.12% active; active means well fitted curve in the direction sought with a large enough effect; inconclusive means small, poorly fitted or top-dose-only effect, or another doubt; inactive means no such curve, though single readings can be large; an effect the other way counts as inactive or inconclusive; further: potency means the concentration at half of the fitted maximal effect; nearly all actives have a fitted effect of over 55% in size
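Lipoxygenase turnover measured by absorbance at 573 and 405 nm after Fe-XO development. Human 12hLO 150 nM, arachidonate 40 uM, pH 7.0 Hepes buffer with detergent; 15 min compound preincubation, 30 min reaction.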
ALDH1A1 block: inhibitors of human aldehyde dehydrogenase 1A1 | P00352 | Purified ALDH1A1, NADH fluorescence, propionaldehyde substrate | Potency, µM (top dose mostly 75.3 µM), for inactives: at the top dose activity, negative = inhibition, hits mostly inhibitors | 220,000 tested, 7.3% active;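 further: potency means the concentration at half of the fitted maximal effect; plate controls were no enzyme wells and a reference inhibitor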
IMPase cell inh: IMPase inhibition in cells | P97697 | CHO-M1 cells, IP1 accumulation, HTRF TR-FRET ratio | inhibition (IP1 accumulation), % at 46.1 µM | 120,000 tested, under 10 active; active means well fitted curve in the direction sought with a large enough effect in the signal ratio, not every such curve was filed as active; inconclusive means small, poorly fitted or top-dose-only effect, or a change in a side signal; inactive means no such curve, though single readings can be large or run the other way; the % refers to the signal ratio;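 further: cells stimulated with carbachol in lithium chloride buffer; plate controls were DMSO basal wells for no effect and reference inhibitor wells for full effect; higher means more IMPase inhibition seen as more IP1 and lower FRET ratio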
Target sequence (P97697 whole entry, looked up): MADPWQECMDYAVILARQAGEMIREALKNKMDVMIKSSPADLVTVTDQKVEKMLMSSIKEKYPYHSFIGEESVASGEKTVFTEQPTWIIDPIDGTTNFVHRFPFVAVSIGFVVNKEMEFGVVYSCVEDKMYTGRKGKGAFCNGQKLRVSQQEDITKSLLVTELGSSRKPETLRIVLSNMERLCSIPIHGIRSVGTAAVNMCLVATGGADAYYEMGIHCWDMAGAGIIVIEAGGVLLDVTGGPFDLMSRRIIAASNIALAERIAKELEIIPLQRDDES
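Carbachol-driven Gq signalling in CHO-M1 cells (2000/well) generates IP1. Compounds that block IMPase raise IP1 and so reduce the FRET signal from Eu-anti-IP1 and d2-IP1 after a 10 min room-temperature lysis.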
HPGD block: HPGD (human) dehydrogenase inhibition; 150,000 tested, 4.3% active; Potency, µM, for inactives: at the highest dose activity change, negative = inhibition, actives largely listed as inhibitors; purified HPGD, NADH fluorescence kinetic, PGE2 substrate; further: potency means the concentration at half of the fitted maximal effect
Target sequence (P15428 whole entry, looked up): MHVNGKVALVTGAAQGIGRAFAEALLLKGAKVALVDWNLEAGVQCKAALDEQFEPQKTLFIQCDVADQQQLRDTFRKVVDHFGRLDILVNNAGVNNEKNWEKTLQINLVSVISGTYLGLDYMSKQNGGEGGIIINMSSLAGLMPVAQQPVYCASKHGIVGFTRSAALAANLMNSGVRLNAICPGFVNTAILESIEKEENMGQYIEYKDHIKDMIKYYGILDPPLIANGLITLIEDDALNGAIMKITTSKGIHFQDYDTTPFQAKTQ
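NADH formation kinetics: reaction with 30 uM PGE2 and 1 mM NAD+ (final), 20 nM enzyme, Tris-HCl pH 8 with Tween 20, after 15 min compound preincubation at room temperature. Fluorescence change, last versus first of five reads.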
* marks the source's active call; other numbers are inactive results; ? = inconclusive; nt = no result shown; [ ] = another dose, or the depositor's remark. Unless noted, the call rests on the fitted dose curve; in most records, active means well fitted inhibition curve with a large enough effect (not every such curve was filed as active); inconclusive means small, poorly fitted or top-dose-only effect, or another doubt; inactive means no such curve, though single readings can be large or run the other way. Unless noted, on the % scale 0 is the no-effect control and ±100 the full control effect.

SMILES | PNC assembly inh | IMPase Li cell | 12-hLO inh | ALDH1A1 block | IMPase cell inh | HPGD block
C(=N\Nc1nc2ccccc2[nH]1)/c1cccs1 | 4 | nt | ? | 2.8µM* | 4 | nt
COc1cc(NC(=O)c2cccs2)c(C(=O)OCC(=O)NC(=O)NC(C)(C)C)cc1OC | -98* | 12%[38.3 µM] | -3% | -6% | 3 | -28%
O=C(Nc1ccc(CN2CCOCC2)cc1)c1ccc(-c2cc(Cl)ccc2Cl)o1 | -3 | 39%[38.3 µM] | 1% | ? | 6 | ?
COc1cccc([C@@H]2Oc3ccc(Br)cc3C(=O)[C@H]2OC(=O)NCCOc2ccccc2)c1 | nt | 3% | nt | 0% | nt | -7%
CC(C)C1Nc2ccc(S(N)(=O)=O)cc2C2C=CCC21 (stereo not given) | ? | 23%[38.3 µM] | -25% | 20µM* | 12 | -27%
CC(NC(=O)CSc1nc2ccccc2c(=O)[nH]1)c1ccccc1 (stereo not given) | -7 | 3% | 2% | 2% | -19 | -14%
CCCn1c(C)nc2c(NCC3CCCN3CC)nc(C)nc21 (stereo not given) | nt | 1% | 1% | -3% | nt | -14%
CCOC(=O)c1ccc2nc(C)cc(Nc3ccc(OC(C)C)cc3)c2c1 | nt | nt | nt | nt | 9 | nt
Nc1cc(S(N)(=O)=O)ccc1SSc1ccc(S(N)(=O)=O)cc1N | nt | 36% | -28%[11.4 µM] | 2µM* | nt | 5µM*
c1coc(-c2ncc[nH]2)c1 | -97* | -7%[38.3 µM] | -2% | 18µM* | 1 | -11%
Nc1nc2ncc(C(=O)c3cc(F)ccc3O)cc2s1 | nt | nt | nt | 3% | nt | nt
COc1ccc(-c2nc3cnc(N(C)C)nc3n(CCC#N)c2=O)cc1 | nt | -22% | nt | ? | nt | nt
O=C(Cc1ccccc1)N1CCC(c2ccccc2)C1 (stereo not given) | nt | nt | nt | 25µM* | nt | nt
O=C(Nc1nnc(C2CC2)s1)c1ccc(S(=O)(=O)c2ccccc2)cc1 | -18 | -14%[38.3 µM] | -4% | 2% | 3 | -11%
CCCc1ccc(-c2cc(NC(=O)CSc3nnc(N)s3)n(-c3ccccc3)n2)cc1 | ? | nt | 1% | -2% | ? | nt
Cc1ccc(NC(=O)CCN2CCN(C/C=C/c3ccccc3)CC2)cc1C | 0 | 7%[38.3 µM] | -13% | 14µM* | 6 | -13%
O=S(=O)(NC1CCCCC1)c1ccc(-c2csnn2)s1 | 7 | 14%[38.3 µM] | -6% | -4% | 7 | 14µM*
O=[N+]([O-])c1cccc(/C=N/n2c(C3CCCCC3)n[nH]c2=S)c1 | 20 | 13% | -1% | -10% | 4 | 2.5µM*
Cc1ccc(/C=N/N=C2/NC(=O)C(CC(=O)Nc3ccccc3)S2)o1 (stereo not given) | nt | 5% | nt | -4% | nt | nt
O=C(Nc1ccc(Cl)cc1)NC1CCCCC1Cc1ccco1 (stereo not given) | -9 | 25%[38.3 µM] | -3% | 0% | 11 | -2%
O=C(O)/C=C\C(=O)Nc1ccc(N2CCN(c3ccc(Cl)c(Cl)c3)CC2)cc1 | nt | 14% | nt | 6.3µM* | nt | nt
CCOC(=O)N1CCN(C(=O)c2ccc(CSc3ccc(Cl)cc3)cc2)CC1 | nt | 16% | nt | -10% | nt | nt
Cc1cc(NS(=O)(=O)c2ccc(NS(=O)(=O)c3ccc(CC(C)C)cc3)cc2)nc(C)n1 | nt | 14% | nt | 32µM* | nt | nt
Cc1nn2c3c(cnc2c1-c1ccccc1)C(=O)CC(c1ccccc1)C3 (stereo not given) | 61 | -6%[38.3 µM] | -1% | ? | -2 | -16%
CCCCOC(=O)Nc1ccc(N(C)C)cc1 | ? | 17% | 1% | ? | nt | 32µM*
SMILES | PNC assembly inh | IMPase Li cell | 12-hLO inh | ALDH1A1 block | IMPase cell inh | HPGD block
Cc1nc(NC2CCCCC2)c2nc(-c3ccccc3)n(CCN(C)C)c2n1 | nt | 6% | 0% | ? | nt | ?
CC(=O)Nc1ccc(S(=O)(=O)N(Cc2ccccc2)Cc2ccccc2)cc1 | nt | nt | nt | nt | 0 | nt
Cc1sc2nc3n(c(=O)c2c1C)NC(=O)CC3 | -100* | 1% | -4% | 6% | -2 | -13%
CCOc1ncccc1C(=O)OCC(=O)N1CCc2ccccc21 | nt | 0% | nt | 7.9µM* | nt | nt
COc1ccc(C2CC(=O)Oc3cc(C)c(Cl)c(C)c32)cc1 (stereo not given) | nt | 25% | -21%[0.00818 µM] | ? | nt | -17%
COc1ccc(S(=O)(=O)Nc2ccccc2C(=O)NC(C)(C)C)cc1OC | -112* | 27%[38.3 µM] | 7% | ? | 4 | ?
CSc1cccc(NC(C)=O)c1 | ? | -9% | 4% | 9% | nt | -2%
O=C(Nc1nncs1)c1c(F)c(F)c(F)c(F)c1F | ? | 7%[38.3 µM] | -1% | 18µM* | 3 | 22µM*
Cc1cc(C(=O)NCc2cccs2)c(C)o1 | 15 | 13%[38.3 µM] | -4% | -10% | 4 | 16µM*
Cc1ccc2oc3c(c(=O)c2c1)C(c1ccccc1F)N(c1ccccn1)C3=O (stereo not given) | nt | nt | nt | nt | -15 | nt
O=C(COc1ccc([N+](=O)[O-])cc1)NNC(=S)NC(=O)c1ccc(Br)cc1 | nt | -2% | nt | 8.9µM* | nt | nt
CC(=O)n1cc([C@H]2C=C(C(=O)N3CCN(Cc4ccccc4)CC3)O[C@@H](OCCCCO)C2)c2ccccc21 | nt | 8% | nt | 28µM* | nt | nt
O=S(=O)(c1ccccc1)N1CCN(C2CCCCCCC2)CC1 | -7 | 18%[38.3 µM] | -1% | ? | 8 | -10%
Cc1c(N)cccc1Cl | nt | -7% | 2% | ? | nt | -5%
COc1ccc(N)cc1-n1c(C)ccc1C | nt | 16% | nt | 14µM* | nt | nt
S=c1[nH]c2cc(Cl)ccc2s1 | 47 | 5%[38.3 µM] | -2% | 2.8µM* | 5 | 28µM*
O=C(NCc1ccccn1)Nc1ccc(Cl)c(Cl)c1 | -84* | 14% | -8% | 4% | 5 | -3%
O=C(N/N=C/c1ccc(N2CCOCC2)c([N+](=O)[O-])c1)c1ccc(F)cc1 | 9 | 19%[38.3 µM] | 5% | 5µM* | -1 | -15%
CCOC(=O)CCN1C(=O)[C@H]2[C@H]3[C@H](O)[C@H](O)C/C(=N/OC[C@@H](O)COCc4ccco4)[C@H]3CC[C@@H]2C1=O | nt | nt | nt | 8%[13.5 µM] | nt | nt
O=S1(=O)N=C(Nc2nncs2)c2ccccc21 | 22 | 27%[38.3 µM] | -6% | ? | -1 | 28µM*
CCCCC[C@H](O)/C=C/C=C\CCCCCCCCCC(=O)O | nt | 5% | 4% | 12% | nt | -11%
CCCCC(CC)CNC(=O)CC1Nc2c3ccccc3nc(=S)n2C1=O (stereo not given) | nt | 13µM* | nt | 13% | nt | nt
COc1ccc(C(=O)Cn2c(NCCO)nc3ccccc32)cc1OC | -6 | 1% | 2% | 2% | 5 | -3%

Screening data: PubChem, National Center for Advancing Translational Sciences (NCATS)
